Measured values taken from PubChem BioAssay (Tox21).
“And” between values parts separate entries of the source, which are not always exact repeats. Equal values may be shown once. Inconclusive results are not listed. The source made the active and inactive calls. The call rests on the fitted dose curve; in most records, active means well fitted inhibition curve with a large enough effect in the signal ratio in the repeat runs (not every such curve was filed as active); inconclusive means weak or mixed curves, or effect the other way; inactive means no such curve, though single readings can be large or run the other way; the % refers to the signal ratio.

molecular target: Estrogen receptor beta (Homo sapiens) (UniProt Q92731); assay: qHTS assay to identify small molecule antagonists of the estrogen receptor beta (ER-beta) signaling pathway (AID 1259378); conditions: ER-beta-UAS-bla HEK293T, beta-lactamase FRET ratio, 16 h; series mostly up to 92.4 µM; activity, negative = inhibition: at the top concentration
Sequence (Q92731 whole entry, looked up): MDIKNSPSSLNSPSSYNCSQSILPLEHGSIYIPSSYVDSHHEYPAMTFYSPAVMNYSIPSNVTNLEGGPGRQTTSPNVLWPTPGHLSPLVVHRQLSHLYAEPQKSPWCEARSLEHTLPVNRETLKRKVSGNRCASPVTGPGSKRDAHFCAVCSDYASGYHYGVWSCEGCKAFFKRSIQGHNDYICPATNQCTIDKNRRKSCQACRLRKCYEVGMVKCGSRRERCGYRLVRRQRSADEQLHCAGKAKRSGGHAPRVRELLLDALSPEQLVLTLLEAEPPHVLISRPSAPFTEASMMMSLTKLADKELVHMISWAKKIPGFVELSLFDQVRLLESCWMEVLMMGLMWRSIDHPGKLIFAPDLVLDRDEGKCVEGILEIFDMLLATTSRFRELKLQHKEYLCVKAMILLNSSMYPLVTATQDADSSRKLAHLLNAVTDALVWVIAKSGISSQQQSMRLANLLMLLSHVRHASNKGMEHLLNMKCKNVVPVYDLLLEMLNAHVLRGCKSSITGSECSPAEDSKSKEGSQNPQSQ
In short: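 Antagonist mode: compounds added to beta-lactamase reporter HEK293T ER-beta-UAS cells stimulated with E2 (1nM final), 16 hr at 37C. LiveBLAzer B/G FRET substrate, 2 hours room temperature, fluorescence read-out.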
On the % scale 0 is the no-effect control and ±100 the full control effect; potency means the concentration at half of the fitted maximal effect.

Row | SMILES | activity, negative = inhibition | Potency
1 | Oc1ccc(Cl)c(Cl)c1Cl | -15.9% (inactive) | –
2 | O=C(N[C@H](c1ccccc1)[C@@H]1CN2CCC1CC2)c1c(Cl)ccc(C(F)(F)F)c1Cl | – | 39.2 µM (active)
3 | CCCCN=C=O | -0.471% (inactive) | –
4 | CCOP(=O)(OCC)Oc1ccc([N+](=O)[O-])cc1 | -18.8% (inactive) | –
5 | COc1nn(C(=O)NS(=O)(=O)c2ccccc2OC(F)(F)F)c(=O)n1C | 4.46% (inactive) | –
6 | Nc1nc(N)nc(N)n1 | 7.15% (inactive) | –
7 | Clc1cc(C(Cl)(Cl)Cl)cnc1Cl | 14.7% (inactive) | –
8 | O=Cc1ccc(Cl)cc1Cl | -3.92% (inactive) | –
9 | CCCCOC(=O)c1ccccc1C(=O)OCc1ccccc1 | – | 6.1 µM (active) and 9.15 µM (active)
10 | CC1C(=O)C[C@]2(C(C)C)C[C@H]12 (some centres not stated) | 14.9% (inactive) | –
11 | CCOC(=O)CBr | 16.7% (inactive) | –
12 | [O-][Cl+]O | -0.453% (inactive) | –
13 | O=C(O)c1ccccc1C(=O)Nc1cccc2ccccc12 | 4.83% (inactive) | –
14 | CCCCCCCCOC(=O)c1ccc(C(=O)OCCCCCCCC)c(C(=O)OCCCCCCCC)c1 | 3.39% (inactive) | –
15 | Clc1cccc2ccccc12 | -17.6% (inactive) | –
16 | CC(C)(CCl)C(=O)Cl | 10.8% (inactive) | –
17 | O=Cc1ccc2c(c1)OCO2 | 2.81% (inactive) | –
